Out of some 5,500 compounds screened, about 2,000 (36%) were called active. Not shown: some 18% with an inconclusive outcome. The list shows a part of the results. Unmarked numbers belong to inactive results. Cut-off read from the data, not from the text of the source: active = normalized growth mostly below about 0.91 (no sharp cut-off); inconclusive = no clear call, values can overlap the other calls; inactive = mostly above about 0.92.
Test: chemical genetic growth profiling, strain panel (AID 1159580);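 note: tested at 20 µM; growth read once vehicle control cultures reached saturation at 30 °C; 1 = growth at the plate median or of vehicle wells; lower values mean less growth of the strain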
Conditions: S. cerevisiae deletion strains, growth OD

Question: Which results are given for `COc1cc(OC)c(C(C)=O)c(O)c1C`?
Answer: normalized growth (locus YAL021C, strain ccr4, active compounds read low): 0.991; normalized growth (locus YAL026C, strain drs2, active compounds read low): 0.908; normalized growth (locus YAL030W, strain snc1, active compounds read low): 0.953; normalized growth (locus YBL061C, strain skt5, active compounds read low): 0.923; normalized growth (locus YBR009C, strain hhf1, active compounds read low): 0.88 (active); normalized growth (locus YBR023C, strain chs3, active compounds read low): 0.905 (active); normalized growth (locus YBR171W, strain sec66, active compounds read low): 0.945; normalized growth (locus YBR231C, strain swc5, active compounds read low): 0.934; normalized growth (locus YBR279W, strain paf1, active compounds read low): 0.951; normalized growth (locus YCL011C, strain gbp2, active compounds read low): 0.905 (active); normalized growth (locus YCL016C, strain dcc1, active compounds read low): 0.956; normalized growth (locus YCL061C, strain MRC1, active compounds read low): 0.937; normalized growth (locus YCL069W, strain vba3, active compounds read low): 0.942; normalized growth (locus YCR088W, strain abp1, active compounds read low): 0.937; normalized growth (locus YDL005C, strain med2, active compounds read low): 0.978; normalized growth (locus YDL040C, strain nat1, active compounds read low): 0.949; normalized growth (locus YDR001C, strain nth1, active compounds read low): 0.939; normalized growth (locus YDR069C, strain doa4, active compounds read low): 0.948; normalized growth (locus YDR137W, strain rgp1, active compounds read low): 0.859; normalized growth (locus YDR159W, strain sac3, active compounds read low): 0.847 (active); normalized growth (locus YDR195W, strain ref2): 1.13; normalized growth (locus YDR297W, strain sur2, active compounds read low): 0.941; normalized growth (locus YDR334W, strain swr1, active compounds read low): 0.946; normalized growth (locus YDR335W, strain msn5, active compounds read low): 0.95; normalized growth (locus YDR392W, strain spt3, active compounds read low): 0.758; normalized growth (locus YEL003W, strain gim4, active compounds read low): 0.923; normalized growth (locus YEL037C, strain rad23, active compounds read low): 0.938; normalized growth (locus YEL061C, strain CIN8 (second series), active compounds read low): 0.931; normalized growth (locus YER015W, strain faa2, active compounds read low): 0.955; normalized growth (locus YER016W, strain bim1, active compounds read low): 0.954; normalized growth (locus YER111C, strain swi4, active compounds read low): 0.95; normalized growth (locus YER155C, strain BEM2 (second series), active compounds read low): 0.735 (active); normalized growth (locus YFR010W, strain ubp6, active compounds read low): 0.932; normalized growth (locus YGL167C, strain pmr1, active compounds read low): 0.945; normalized growth (locus YGL173C, strain kem1, active compounds read low): 0.921; normalized growth (locus YGL227W, strain vid30, active compounds read low): 0.913 (active); normalized growth (locus YGL240W, strain doc1, active compounds read low): 0.812 (active); normalized growth (locus YGL253W, strain hxk2, active compounds read low): 0.935; normalized growth (locus YHR013C, strain ard1, active compounds read low): 0.875; normalized growth (locus YHR027C, strain rpn1, active compounds read low): 0.969; normalized growth (locus YHR030C, strain SLT2, active compounds read low): 0.931; normalized growth (locus YHR079C, strain IRE1, active compounds read low): 0.935; normalized growth (locus YHR142W, strain chs7, active compounds read low): 0.877; normalized growth (locus YJL092W, strain hpr5, active compounds read low): 0.946; normalized growth (locus YJL095W, strain BCK1 (second series), active compounds read low): 0.944; normalized growth (locus YJL095W, strain BCK1, active compounds read low): 0.927; normalized growth (locus YJL115W, strain asf1, active compounds read low): 0.944; normalized growth (locus YJL129C, strain trk1, active compounds read low): 0.903; normalized growth (locus YJL154C, strain vps35, active compounds read low): 0.939; normalized growth (locus YJL164C, strain tpk1, active compounds read low): 0.93; normalized growth (locus YJL166W, strain qcr8, active compounds read low): 0.912; normalized growth (locus YJL187C, strain SWE1, active compounds read low): 0.945; normalized growth (locus YJR066W, strain TOR1, active compounds read low): 0.855; normalized growth (locus YKL160W, strain elf1, active compounds read low): 0.956; normalized growth (locus YKR026C, strain gcn3, active compounds read low): 0.93; normalized growth (locus YKR091W, strain srl3, active compounds read low): 0.946; normalized growth (locus YLL001W, strain dnm1, active compounds read low): 0.939; normalized growth (locus YLL026W, active compounds read low): 0.953; normalized growth (locus YLL041C, strain sdh2, active compounds read low): 0.961; normalized growth (locus YLR027C, strain aat2, active compounds read low): 0.962; normalized growth (locus YLR113W, strain HOG1, active compounds read low): 0.901; normalized growth (locus YLR221C, strain rsa3, active compounds read low): 0.884 (active); normalized growth (locus YLR258W, strain gsy2, active compounds read low): 0.933; normalized growth (locus YLR262C, strain YPT6 (second series), active compounds read low): 0.856 (active); normalized growth (locus YLR320W, strain mms22, active compounds read low): 0.87 (active); normalized growth (locus YLR342W, strain FKS1, active compounds read low): 0.954; normalized growth (locus YLR357W, strain rsc2, active compounds read low): 0.942; normalized growth (locus YLR370C, strain arc18, active compounds read low): 0.938; normalized growth (locus YLR384C, strain iki3, active compounds read low): 0.974; normalized growth (locus YML120C, strain ndi1, active compounds read low): 0.889 (active); normalized growth (locus YMR058W, strain fet3, active compounds read low): 0.908; normalized growth (locus YMR125W, strain sto1, active compounds read low): 0.984; normalized growth (locus YMR129W, active compounds read low): 0.944; normalized growth (locus YMR205C, strain PFK2, active compounds read low): 0.903; normalized growth (locus YMR231W, strain pep5, active compounds read low): 0.982; normalized growth (locus YNL071W, strain lat1, active compounds read low): 0.919; normalized growth (locus YNL183C, strain NPR1, active compounds read low): 0.887; normalized growth (locus YNL209W, strain ssb2, active compounds read low): 0.96; normalized growth (locus YNL248C, strain rpa49, active compounds read low): 0.917; normalized growth (locus YNL322C, strain KRE1 (second series), active compounds read low): 0.927; normalized growth (locus YNR049C, strain mso1, active compounds read low): 0.937; normalized growth (locus YOR001W, strain rrp6, active compounds read low): 0.95; normalized growth (locus YOR070C, strain gyp1, active compounds read low): 0.937; normalized growth (locus YOR080W, strain dia2, active compounds read low): 0.943; normalized growth (locus YOR083W, strain WHI5, active compounds read low): 0.942; normalized growth (locus YOR106W, strain vam3, active compounds read low): 0.91; normalized growth (locus YOR231W, strain MKK1, active compounds read low): 0.96; normalized growth (locus YOR265W, strain rbl2, active compounds read low): 0.962; normalized growth (locus YOR270C, strain vph1, active compounds read low): 0.744 (active); normalized growth (locus YOR290C, strain snf2, active compounds read low): 0.83 (active); normalized growth (locus YPL051W, strain arl3, active compounds read low): 0.972; normalized growth (locus YPL078C, strain atp4, active compounds read low): 0.908; normalized growth (locus YPL106C, strain sse1, active compounds read low): 0.9; normalized growth (locus YPL240C, strain hsp82, active compounds read low): 0.94; normalized growth (locus YPL256C, strain CLN2, active compounds read low): 0.91

Reference: PubChem BioAssay AID1159580 (chemical genetic matrix, 2015)
